# Assay results from PubChem BioAssay (NCATS).
# Results filed as inconclusive are left out. Unmarked numbers belong to inactive results. Active and inactive are the calls of the source. The call rests on the fitted dose curve; in most records, active means well fitted inhibition curve with a large enough effect; inconclusive means small, poorly fitted or top-dose-only effect; inactive means flat fitted curve, though single readings scatter.
# Target: Glutathione peroxidase 1 (Homo sapiens) (UniProt P07203)
# Sequence (P07203 whole entry, looked up): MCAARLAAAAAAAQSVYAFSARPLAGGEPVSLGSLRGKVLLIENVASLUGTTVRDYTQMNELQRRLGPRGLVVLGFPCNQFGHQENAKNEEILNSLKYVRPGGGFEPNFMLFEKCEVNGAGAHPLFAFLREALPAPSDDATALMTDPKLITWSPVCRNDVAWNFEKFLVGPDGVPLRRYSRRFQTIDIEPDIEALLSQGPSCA
# Assay: Primary qHTS Assay for Inhibitors of Recombinant Selenoprotein Glutathione Peroxidase 1 (GPX1) (AID 1845191); further: potency means the concentration at half of the fitted maximal effect
# Conditions: recombinant GPX1, GR-coupled NADPH fluorescence, 15 min; series mostly up to 48.8 µM; activity, negative = inhibition: at the top concentration
# Outline: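 GPX1 10 nM, GR 100 nM, GSH 1 mM, NADPH 0.5 mM, CHP 0.5 mM (final). 30-min cpd preincubation, RT. Ex340/Em450 read t=0, t=15 min.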
# Further: nearly all actives have a fitted effect of over 65% in size.
# On the % scale 0 is the no-effect control and ±100 the full control effect.
Structure (SMILES),"activity, negative = inhibition",outcome,Potency
CCc1cc(S(=O)(=O)O)c2cc(C(C)C)cccc1-2,-19.1%,–,–
O=C(Oc1ccccc1)c1ccccc1O,-26.3%,–,–
CN1C(CSCC(F)(F)F)Nc2cc(Cl)c(S(N)(=O)=O)cc2S1(=O)=O (configuration not stated),-2.63%,–,–
Cc1ncc(CO)c(CO)c1O,0.627%,–,–
COc1cc(NS(=O)(=O)c2ccc(N)cc2)nc(C)n1,–,inactive,–
O=C(O)CNC(=O)CNC(=O)CNC(=O)CSC(=O)c1ccccc1,–,inactive,–
CC(=O)Oc1ccc(C2(c3ccc(OC(C)=O)cc3)Oc3ccccc3NC2=O)cc1,–,inactive,–
CCOC(=O)c1ccc(OCCN2C[C@H](O)[C@@H](O)[C@H](O)[C@H]2CO)cc1,-1.56%,–,–
CCCN(CCC)C(=O)C(CCC(=O)OCCCN1CCN(CCOC(=O)Cc2c(C)n(C(=O)c3ccc(Cl)cc3)c3ccc(OC)cc23)CC1)NC(=O)c1ccccc1 (configuration not stated),-17%,–,–
CN1CCCN=C1/C=C/c1cccs1,–,–,inactive
CN1CCC(=C2c3ccccc3CCc3cccnc32)CC1,–,inactive,–
C[N+]1(CC2COC(c3ccccc3)(c3ccccc3)O2)CCCCC1 (configuration not stated),–,inactive [at 27.7 µM],–
Cc1ccccc1N1CCN(CCc2nnc3n2CCCC3)CC1,3.61%,–,–
Cc1c(F)cc2c(=O)c(C(=O)O)cn3c2c1CCC3C (configuration not stated),-1.89%,–,–
CN(CC1(C)CCCO1)S(=O)(=O)c1ccc(Cl)c(S(N)(=O)=O)c1 (configuration not stated),-4.81%,–,–
CC(=O)[C@H]1CC[C@H]2[C@@H]3C=CC4=CC(=O)CC[C@@]4(C)[C@@H]3CC[C@]12C,–,–,inactive
CNC[C@H](O)[C@@H](O)[C@H](O)[C@H](O)CO,-24.5%,–,–
OC1(c2ccc(Cl)c(C(F)(F)F)c2)CCN(CCCC(c2ccc(F)cc2)c2ccc(F)cc2)CC1,-17.7%,–,–

Structure (SMILES),"activity, negative = inhibition",outcome,Potency
O=[N+]([O-])c1nccn1CO[C@@H](CO)[C@H](O)CO,–,inactive,–
Brc1ccc([C@H]2CN3CCSC3=N2)cc1,–,–,inactive
CCCCC(O)/C=C(C)/C=C/C=C/C(=O)N1CCCC1=O (configuration not stated),-4.13%,–,–
Cc1ccccc1C(=O)N1CC/C(=N\OS(=O)(=O)O)c2ccc(Cl)cc21,–,inactive,–
CC(=O)/C=C/C=C1/C2CCC(C2)C1(C)C (configuration not stated),-13.3%,–,–
OC(CCCN1CCCCC1)(c1ccccc1)c1ccccc1,-7.26%,–,–
COc1c(C)c2c(c(O)c1C/C=C(\C)CCC(=O)OCCN1CCOCC1)C(=O)OC2,–,–,inactive
O=C1[C@@H]2[C@H]3CC[C@H](C3)[C@@H]2C(=O)N1CCCCN1CCN(c2ncccn2)CC1,-4.3%,–,–
CCN1C(=O)c2ccccc2C1Nc1ccc(OCCN2CCCCC2)cc1 (configuration not stated),0.28%,–,–
O=S(=O)(O)c1ccc2nc(-c3ccccc3)[nH]c2c1,–,inactive,–
N=C(N)c1ccc(OCCCOc2ccc(C(=N)N)cc2)cc1,-6.11%,–,–
CCN1CCN(c2cc(-c3ccc(F)cc3)c3c(n2)CCCCCC3)CC1,–,inactive [at 27.7 µM],–
O=C1NC2CCCCN2C12CCN(CCCN1c3ccccc3CCc3ccc(Cl)cc31)CC2 (configuration not stated),-12.3%,–,–
NC(=O)C1(N2CCCCC2)CCN(CCCN2c3ccccc3CCc3ccc(Cl)cc32)CC1,-13.6%,–,–
CCC(=O)Oc1ccc2c(c1)CC[C@@H]1[C@@H]2CC[C@@]2(C)[C@H]1C[C@@H](OC(=O)CC)[C@@H]2OC(=O)CC,–,inactive,–
CCCc1ccc(OCC(=O)N2CCN(C(=O)COc3ccc(CCC)cc3OC)CC2)c(OC)c1,–,inactive,–
CCOC(=O)c1ccc(NC(=O)CN2CCCCC2)cc1,-11.4%,–,–
O=C(CS(=O)Cc1ccco1)NC/C=C\COc1cc(CN2CCCCC2)ccn1 (configuration not stated),–,–,18 µM (active)

# Target: Phospholipid hydroperoxide glutathione peroxidase GPX4 (Homo sapiens) (UniProt P36969)
# Sequence (P36969 whole entry, looked up): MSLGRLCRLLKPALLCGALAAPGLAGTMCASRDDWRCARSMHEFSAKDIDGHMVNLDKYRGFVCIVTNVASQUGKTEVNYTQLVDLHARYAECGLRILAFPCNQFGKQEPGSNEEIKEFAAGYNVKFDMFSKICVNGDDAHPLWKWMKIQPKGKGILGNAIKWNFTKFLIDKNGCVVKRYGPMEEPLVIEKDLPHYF
# Assay: Primary qHTS Assay for Inhibitors of Recombinant Selenoprotein Glutathione Peroxidase 4 (GPX4) (AID 1845192)
# Conditions: recombinant GPX4, GR-coupled NADPH fluorescence, 15 min; series mostly up to 50 µM; activity change, negative = inhibition: at the top concentration
# Outline: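 qHTS, GR-coupled: GPX4 200 nM + cpd 30 min RT → GSH 1 mM, NADPH 0.5 mM, GR 100 nM → CHP 0.5 mM start; fluor 340/450 at t0 and t15 min; no-enzyme wells as control.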
Structure (SMILES),"activity change, negative = inhibition",outcome,Potency
CCc1cc(S(=O)(=O)O)c2cc(C(C)C)cccc1-2,-3.76%,–,–
O=C(Oc1ccccc1)c1ccccc1O,4.26%,–,–
CN1C(CSCC(F)(F)F)Nc2cc(Cl)c(S(N)(=O)=O)cc2S1(=O)=O (configuration not stated),-13.3%,–,–
Cc1ncc(CO)c(CO)c1O,1.05%,–,–
COc1cc(NS(=O)(=O)c2ccc(N)cc2)nc(C)n1,–,inactive,–
O=C(O)CNC(=O)CNC(=O)CNC(=O)CSC(=O)c1ccccc1,–,inactive,–
CC(=O)Oc1ccc(C2(c3ccc(OC(C)=O)cc3)Oc3ccccc3NC2=O)cc1,–,inactive,–
CCOC(=O)c1ccc(OCCN2C[C@H](O)[C@@H](O)[C@H](O)[C@H]2CO)cc1,–,inactive,–
CCCN(CCC)C(=O)C(CCC(=O)OCCCN1CCN(CCOC(=O)Cc2c(C)n(C(=O)c3ccc(Cl)cc3)c3ccc(OC)cc23)CC1)NC(=O)c1ccccc1 (configuration not stated),-6.24%,–,–
CN1CCCN=C1/C=C/c1cccs1,–,–,inactive
CN1CCC(=C2c3ccccc3CCc3cccnc32)CC1,–,inactive,–
C[N+]1(CC2COC(c3ccccc3)(c3ccccc3)O2)CCCCC1 (configuration not stated),–,inactive [at 27.8 µM],–
Cc1ccccc1N1CCN(CCc2nnc3n2CCCC3)CC1,–,inactive,–
Cc1c(F)cc2c(=O)c(C(=O)O)cn3c2c1CCC3C (configuration not stated),-3.42%,–,–
CN(CC1(C)CCCO1)S(=O)(=O)c1ccc(Cl)c(S(N)(=O)=O)c1 (configuration not stated),-5.68%,–,–
CC(=O)[C@H]1CC[C@H]2[C@@H]3C=CC4=CC(=O)CC[C@@]4(C)[C@@H]3CC[C@]12C,–,–,inactive
CNC[C@H](O)[C@@H](O)[C@H](O)[C@H](O)CO,–,inactive,–
OC1(c2ccc(Cl)c(C(F)(F)F)c2)CCN(CCCC(c2ccc(F)cc2)c2ccc(F)cc2)CC1,-11.5%,–,–

Structure (SMILES),"activity change, negative = inhibition",outcome,Potency
O=[N+]([O-])c1nccn1CO[C@@H](CO)[C@H](O)CO,–,inactive,–
Brc1ccc([C@H]2CN3CCSC3=N2)cc1,–,–,inactive
CCCCC(O)/C=C(C)/C=C/C=C/C(=O)N1CCCC1=O (configuration not stated),–,inactive,–
Cc1ccccc1C(=O)N1CC/C(=N\OS(=O)(=O)O)c2ccc(Cl)cc21,–,inactive,–
CC(=O)/C=C/C=C1/C2CCC(C2)C1(C)C (configuration not stated),–,inactive,–
OC(CCCN1CCCCC1)(c1ccccc1)c1ccccc1,-1.52%,–,–
COc1c(C)c2c(c(O)c1C/C=C(\C)CCC(=O)OCCN1CCOCC1)C(=O)OC2,–,–,inactive
O=C1[C@@H]2[C@H]3CC[C@H](C3)[C@@H]2C(=O)N1CCCCN1CCN(c2ncccn2)CC1,2.77%,–,–
CCN1C(=O)c2ccccc2C1Nc1ccc(OCCN2CCCCC2)cc1 (configuration not stated),1.87%,–,–
O=S(=O)(O)c1ccc2nc(-c3ccccc3)[nH]c2c1,–,inactive,–
N=C(N)c1ccc(OCCCOc2ccc(C(=N)N)cc2)cc1,1.27%,–,–
CCN1CCN(c2cc(-c3ccc(F)cc3)c3c(n2)CCCCCC3)CC1,–,inactive [at 27.8 µM],–
O=C1NC2CCCCN2C12CCN(CCCN1c3ccccc3CCc3ccc(Cl)cc31)CC2 (configuration not stated),-2.25%,–,–
NC(=O)C1(N2CCCCC2)CCN(CCCN2c3ccccc3CCc3ccc(Cl)cc32)CC1,-19.4%,–,–
CCC(=O)Oc1ccc2c(c1)CC[C@@H]1[C@@H]2CC[C@@]2(C)[C@H]1C[C@@H](OC(=O)CC)[C@@H]2OC(=O)CC,4.42%,–,–
CCCc1ccc(OCC(=O)N2CCN(C(=O)COc3ccc(CCC)cc3OC)CC2)c(OC)c1,–,inactive,–
CCOC(=O)c1ccc(NC(=O)CN2CCCCC2)cc1,-8.45%,–,–
O=C(CS(=O)Cc1ccco1)NC/C=C\COc1cc(CN2CCCCC2)ccn1 (configuration not stated),–,inactive,–
